Laboratory results as given in the supplement of paper PMC4466140.

molecular target: AgAbp1; assay: SPOT peptide array binding signal intensity (averaged, normalized) (arbitrary units (background-subtracted, floor 0; scale differs between SH3 domains)); higher = stronger binding of the SH3 domain to the peptide
Method in brief: (§1)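 Spot intensities were captured after detection with anti-GST antibody, an HRP-linked anti-mouse secondary and luminol, and quantified with Genespotter. The probes were GST-fused SH3 domains from four yeast species, produced in E. coli BL21(DE3), purified on glutathione Sepharose and incubated at 10 μg/ml overnight at 4°C on cellulose-bound synthetic 15-mer peptides with cysteines replaced by serines. Binding signal is the normalized, background-subtracted spot intensity averaged over replicates, and its arbitrary units differ between domains.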

Binder | SPOT peptide array binding signal intensity
SHRLWLYAAPKRPKT | 15.5

molecular target: AgBbc1; assay: as above
Method in brief: as §1

Binder | SPOT peptide array binding signal intensity
SHRLWLYAAPKRPKT | 42

molecular target: AgBem1-D1; assay: as above
Method in brief: as §1

Binder | SPOT peptide array binding signal intensity
SHRLWLYAAPKRPKT | 110

molecular target: AgBzz1-D1; assay: as above
Method in brief: as §1

Binder | SPOT peptide array binding signal intensity
SHRLWLYAAPKRPKT | 46

molecular target: AgBzz1-D2; assay: as above
Method in brief: as §1

Binder | SPOT peptide array binding signal intensity
SHRLWLYAAPKRPKT | 42

molecular target: AgCyk3; assay: as above
Method in brief: as §1

Binder | SPOT peptide array binding signal intensity
SHRLWLYAAPKRPKT | 0.5

molecular target: AgFus1; assay: as above
Method in brief: as §1

Binder | SPOT peptide array binding signal intensity
SHRLWLYAAPKRPKT | 296

molecular target: AgHof1; assay: as above
Method in brief: as §1

Binder | SPOT peptide array binding signal intensity
SHRLWLYAAPKRPKT | 26

molecular target: AgHse1; assay: as above
Method in brief: as §1

Binder | SPOT peptide array binding signal intensity
SHRLWLYAAPKRPKT | 5

molecular target: AgLsb1; assay: as above
Method in brief: as §1

Binder | SPOT peptide array binding signal intensity
SHRLWLYAAPKRPKT | 0.5

molecular target: AgLsb4; assay: as above
Method in brief: as §1

Binder | SPOT peptide array binding signal intensity
SHRLWLYAAPKRPKT | 28.5

molecular target: AgMyo5; assay: as above
Method in brief: as §1

Binder | SPOT peptide array binding signal intensity
SHRLWLYAAPKRPKT | 5.5

molecular target: AgNbp2; assay: as above
Method in brief: as §1

Binder | SPOT peptide array binding signal intensity
SHRLWLYAAPKRPKT | 29.5

molecular target: AgRvs167; assay: as above
Method in brief: as §1

Binder | SPOT peptide array binding signal intensity
SHRLWLYAAPKRPKT | 2

molecular target: AgSho1; assay: as above
Method in brief: as §1

Binder | SPOT peptide array binding signal intensity
SHRLWLYAAPKRPKT | 23.5

molecular target: AgSla1-D1-D2; assay: as above
Method in brief: as §1

Binder | SPOT peptide array binding signal intensity
SHRLWLYAAPKRPKT | 44

molecular target: AgSla1-D3; assay: as above
Method in brief: as §1

Binder | SPOT peptide array binding signal intensity
SHRLWLYAAPKRPKT | 11

molecular target: CaAbp1-D1; assay: as above
Method in brief: as §1

Binder | SPOT peptide array binding signal intensity
SHRLWLYAAPKRPKT | 63

molecular target: CaAbp1-D2; assay: as above
Method in brief: as §1

Binder | SPOT peptide array binding signal intensity
SHRLWLYAAPKRPKT | 37.5

molecular target: CaBbc1; assay: as above
Method in brief: as §1

Binder | SPOT peptide array binding signal intensity
SHRLWLYAAPKRPKT | 100

molecular target: CaBem1-D1; assay: as above
Method in brief: as §1

Binder | SPOT peptide array binding signal intensity
SHRLWLYAAPKRPKT | 52

molecular target: CaBzz1-D1; assay: as above
Method in brief: as §1

Binder | SPOT peptide array binding signal intensity
SHRLWLYAAPKRPKT | 73

molecular target: CaBzz1-D2; assay: as above
Method in brief: as §1

Binder | SPOT peptide array binding signal intensity
SHRLWLYAAPKRPKT | 38.5

molecular target: CaCyk3; assay: as above
Method in brief: as §1

Binder | SPOT peptide array binding signal intensity
SHRLWLYAAPKRPKT | 7

molecular target: CaFus1; assay: as above
Method in brief: as §1

Binder | SPOT peptide array binding signal intensity
SHRLWLYAAPKRPKT | 266

molecular target: CaHof1; assay: as above
Method in brief: as §1

Binder | SPOT peptide array binding signal intensity
SHRLWLYAAPKRPKT | 0.5

molecular target: CaHse1; assay: as above
Method in brief: as §1

Binder | SPOT peptide array binding signal intensity
SHRLWLYAAPKRPKT | 26.2

molecular target: CaLsb1; assay: as above
Method in brief: as §1

Binder | SPOT peptide array binding signal intensity
SHRLWLYAAPKRPKT | 1.5

molecular target: CaLsb4; assay: as above
Method in brief: as §1

Binder | SPOT peptide array binding signal intensity
SHRLWLYAAPKRPKT | 48

molecular target: CaMyo5; assay: as above
Method in brief: as §1

Binder | SPOT peptide array binding signal intensity
SHRLWLYAAPKRPKT | 18

molecular target: CaNbp2; assay: as above
Method in brief: as §1

Binder | SPOT peptide array binding signal intensity
SHRLWLYAAPKRPKT | 133

molecular target: CaRvs167; assay: as above
Method in brief: as §1

Binder | SPOT peptide array binding signal intensity
SHRLWLYAAPKRPKT | 14

molecular target: CaRvs167-3; assay: as above
Method in brief: as §1

Binder | SPOT peptide array binding signal intensity
SHRLWLYAAPKRPKT | 24.5

molecular target: CaSho1; assay: as above
Method in brief: as §1

Binder | SPOT peptide array binding signal intensity
SHRLWLYAAPKRPKT | 149

molecular target: CaSla1-D1-D2; assay: as above
Method in brief: as §1

Binder | SPOT peptide array binding signal intensity
SHRLWLYAAPKRPKT | 10.5

molecular target: CaSla1-D3; assay: as above
Method in brief: as §1

Binder | SPOT peptide array binding signal intensity
SHRLWLYAAPKRPKT | 17.8

molecular target: ScAbp1; assay: as above
Method in brief: as §1

Binder | SPOT peptide array binding signal intensity
SHRLWLYAAPKRPKT | 41

molecular target: ScBbc1; assay: as above
Method in brief: as §1

Binder | SPOT peptide array binding signal intensity
SHRLWLYAAPKRPKT | 7.75

molecular target: ScBem1-D1; assay: as above
Method in brief: as §1

Binder | SPOT peptide array binding signal intensity
SHRLWLYAAPKRPKT | 19

molecular target: ScBzz1-D1; assay: as above
Method in brief: as §1

Binder | SPOT peptide array binding signal intensity
SHRLWLYAAPKRPKT | 42

molecular target: ScBzz1-D2; assay: as above
Method in brief: as §1

Binder | SPOT peptide array binding signal intensity
SHRLWLYAAPKRPKT | 71

molecular target: ScCyk3; assay: as above
Method in brief: as §1

Binder | SPOT peptide array binding signal intensity
SHRLWLYAAPKRPKT | 20

molecular target: ScFus1; assay: as above
Method in brief: as §1

Binder | SPOT peptide array binding signal intensity
SHRLWLYAAPKRPKT | 260

molecular target: ScHof1; assay: as above
Method in brief: as §1

Binder | SPOT peptide array binding signal intensity
SHRLWLYAAPKRPKT | 3.25

molecular target: ScHse1; assay: as above
Method in brief: as §1

Binder | SPOT peptide array binding signal intensity
SHRLWLYAAPKRPKT | 404

molecular target: ScLsb1; assay: as above
Method in brief: as §1

Binder | SPOT peptide array binding signal intensity
SHRLWLYAAPKRPKT | 0.5

molecular target: ScLsb2; assay: as above
Method in brief: as §1

Binder | SPOT peptide array binding signal intensity
SHRLWLYAAPKRPKT | 3

molecular target: ScLsb3; assay: as above
Method in brief: as §1

Binder | SPOT peptide array binding signal intensity
SHRLWLYAAPKRPKT | 64

molecular target: ScLsb4; assay: as above
Method in brief: as §1

Binder | SPOT peptide array binding signal intensity
SHRLWLYAAPKRPKT | ≤ 0

molecular target: ScMyo3; assay: as above
Method in brief: as §1

Binder | SPOT peptide array binding signal intensity
SHRLWLYAAPKRPKT | 10

molecular target: ScMyo5; assay: as above
Method in brief: as §1

Binder | SPOT peptide array binding signal intensity
SHRLWLYAAPKRPKT | 18.5

molecular target: ScNbp2; assay: as above
Method in brief: as §1

Binder | SPOT peptide array binding signal intensity
SHRLWLYAAPKRPKT | 30

molecular target: ScPex13; assay: as above
Method in brief: as §1

Binder | SPOT peptide array binding signal intensity
SHRLWLYAAPKRPKT | 8.75

molecular target: ScRvs167; assay: as above
Method in brief: as §1

Binder | SPOT peptide array binding signal intensity
SHRLWLYAAPKRPKT | 18.3

molecular target: ScSho1; assay: as above
Method in brief: as §1

Binder | SPOT peptide array binding signal intensity
SHRLWLYAAPKRPKT | 309

molecular target: ScSla1-D1-D2; assay: as above
Method in brief: as §1

Binder | SPOT peptide array binding signal intensity
SHRLWLYAAPKRPKT | 32

molecular target: ScSla1-D3; assay: as above
Method in brief: as §1

Binder | SPOT peptide array binding signal intensity
SHRLWLYAAPKRPKT | 5

molecular target: SpAbp1-D1; assay: as above
Method in brief: as §1

Binder | SPOT peptide array binding signal intensity
SHRLWLYAAPKRPKT | 45

molecular target: SpBbc1; assay: as above
Method in brief: as §1

Binder | SPOT peptide array binding signal intensity
SHRLWLYAAPKRPKT | 5

molecular target: SpBzz1-D1; assay: as above
Method in brief: as §1

Binder | SPOT peptide array binding signal intensity
SHRLWLYAAPKRPKT | 171

molecular target: SpBzz1-D2; assay: as above
Method in brief: as §1

Binder | SPOT peptide array binding signal intensity
SHRLWLYAAPKRPKT | 0.5

molecular target: SpCyk3; assay: as above
Method in brief: as §1

Binder | SPOT peptide array binding signal intensity
SHRLWLYAAPKRPKT | 3

molecular target: SpHof1; assay: as above
Method in brief: as §1

Binder | SPOT peptide array binding signal intensity
SHRLWLYAAPKRPKT | 84

molecular target: SpHof1-2; assay: as above
Method in brief: as §1

Binder | SPOT peptide array binding signal intensity
SHRLWLYAAPKRPKT | 24.5

molecular target: SpHof1-3; assay: as above
Method in brief: as §1

Binder | SPOT peptide array binding signal intensity
SHRLWLYAAPKRPKT | 216

molecular target: SpHse1; assay: as above
Method in brief: as §1

Binder | SPOT peptide array binding signal intensity
SHRLWLYAAPKRPKT | 157

molecular target: SpLsb1; assay: as above
Method in brief: as §1

Binder | SPOT peptide array binding signal intensity
SHRLWLYAAPKRPKT | 35.5

molecular target: SpLsb4; assay: as above
Method in brief: as §1

Binder | SPOT peptide array binding signal intensity
SHRLWLYAAPKRPKT | 38.5

molecular target: SpMyo1; assay: as above
Method in brief: as §1

Binder | SPOT peptide array binding signal intensity
SHRLWLYAAPKRPKT | 7.5

molecular target: SpNbp2; assay: as above
Method in brief: as §1

Binder | SPOT peptide array binding signal intensity
SHRLWLYAAPKRPKT | 30

molecular target: SpPex13; assay: as above
Method in brief: as §1

Binder | SPOT peptide array binding signal intensity
SHRLWLYAAPKRPKT | 23

molecular target: SpRvs167; assay: as above
Method in brief: as §1

Binder | SPOT peptide array binding signal intensity
SHRLWLYAAPKRPKT | 7.33

molecular target: SpSla1-D1-D2; assay: as above
Method in brief: as §1

Binder | SPOT peptide array binding signal intensity
SHRLWLYAAPKRPKT | 3

molecular target: SpSla1-D3; assay: as above
Method in brief: as §1

Binder | SPOT peptide array binding signal intensity
SHRLWLYAAPKRPKT | 15
